Results on twelve molecules are retold here after PubChem BioAssay (NCI).

Among the test systems are NCI-H23 lung; NCI-H226 lung; NCI-H322M lung; HOP-62 NSCLC; NCI-H460 lung; HOP-92 NSCLC; NCI-H522 lung; A549/ATCC NSCLC; 786-0 renal; COLO 205 colon.
What all share (experiment): NCI-60 one-dose screen, 48 h (100 = growth as untreated, 0 = no growth, -100 = all killed)
Common to all, as to conditions: 10 µM unless noted

SMILES strings stand for the structures. This is part of a sample that, as a whole, favours compounds with a hit. Of some 83,000 tested, about 20% had one in any assay.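 Each cell line was grown in a 96-well plate and treated with one concentration of compound for 48 hours. Values below 10 were considered active.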 Calls of active or inactive are those of the source.

With `COc1cc2nc(Cl)nc(NCCO)c2cc1OC`, the growth in the experiment on NCI-H23 lung is 108% (inactive); in the experiment with NCI-H226 lung it was 98.2% (inactive); in the experiment with NCI-H322M lung, 105% (inactive); in the experiment with HOP-62 NSCLC, 114% (inactive); with NCI-H460 lung, 95.7% (inactive); with HOP-92 NSCLC, 95.6% (inactive). The growth in the experiment with NCI-H522 lung was 100% (inactive); in the experiment on A549/ATCC NSCLC, 97.7% (inactive); in the experiment on 786-0 renal, 111% (inactive); with COLO 205 colon it was 125% (inactive).
In the case of `COc1cc(C2C=C(C)N=C3SC=CN32)cc(OC)c1OC` (stereo not given), the growth in the experiment on NCI-H23 lung was 108% (inactive); with NCI-H226 lung it was 103% (inactive); in the experiment on NCI-H322M lung it was 105% (inactive); in the experiment with HOP-62 NSCLC, 106% (inactive); with NCI-H460 lung, 105% (inactive); with HOP-92 NSCLC, 91.6% (inactive). In addition, the growth is 97.2% (inactive) with NCI-H522 lung, 107% (inactive) in the experiment with A549/ATCC NSCLC, 113% (inactive) in the experiment with 786-0 renal and 113% (inactive) in the experiment on COLO 205 colon.
On to `OCc1c(-c2ccccc2)nc2sccn12`, for which the growth in the experiment on NCI-H23 lung was 81.9% (inactive); in the experiment on NCI-H226 lung, 106% (inactive); in the experiment on NCI-H322M lung, 105% (inactive); in the experiment on HOP-62 NSCLC it was 95.5% (inactive); with NCI-H460 lung, 106% (inactive); in the experiment on HOP-92 NSCLC, -8.39% (active). For the same molecule, the growth with NCI-H522 lung was 105% (inactive); with A549/ATCC NSCLC, 101% (inactive); in the experiment on 786-0 renal it was 101% (inactive); in the experiment on COLO 205 colon, 110% (inactive).
As to `O=C1Nc2cc(Cl)ccc2/C1=C/c1ccc(N2CCOCC2)s1`, the growth is 109% (inactive) in the experiment on NCI-H23 lung; 92.9% (inactive) in the experiment on NCI-H226 lung; 101% (inactive) with NCI-H322M lung; 99.4% (inactive) with HOP-62 NSCLC; 112% (inactive) with NCI-H460 lung; 89.4% (inactive) in the experiment on HOP-92 NSCLC. For the same molecule, the growth in the experiment with NCI-H522 lung is 101% (inactive); with A549/ATCC NSCLC, 103% (inactive); in the experiment with 786-0 renal, 88.5% (inactive); in the experiment on COLO 205 colon, 95.1% (inactive).
For the molecule `COc1ccc(NC(=S)/N=c2\oc3c(OC)cccc3cc2-c2cc3ccccc3[nH]2)cc1`, the growth with NCI-H23 lung was 70.1% (inactive); in the experiment on NCI-H226 lung it was 58.8% (inactive); with NCI-H322M lung it was 80.8% (inactive); in the experiment on HOP-62 NSCLC it was 37.6% (inactive); in the experiment on NCI-H460 lung, 69.8% (inactive); in the experiment on HOP-92 NSCLC, -9.96% (active). Further, the growth with NCI-H522 lung is 86.3% (inactive); with A549/ATCC NSCLC, 85.2% (inactive); in the experiment on 786-0 renal, 65% (inactive); in the experiment on COLO 205 colon, 101% (inactive).
With `CCCCCC/C=C\CCCCCCCCOc1ccc(CCOP(=O)(O)OCC[N+](C)(C)C)cc1`, the growth in the experiment on NCI-H23 lung is 98.8% (inactive); in the experiment with NCI-H226 lung, 102% (inactive); in the experiment with NCI-H322M lung, 105% (inactive); in the experiment on HOP-62 NSCLC, 72.8% (inactive); in the experiment on NCI-H460 lung, 26.9% (inactive); in the experiment on HOP-92 NSCLC it was 60.7% (inactive). The growth was 59% (inactive) in the experiment with NCI-H522 lung, 79% (inactive) in the experiment with A549/ATCC NSCLC, 89.6% (inactive) in the experiment on 786-0 renal and 86.4% (inactive) in the experiment with COLO 205 colon.
With `O=C(c1ccncc1)N1N=C(c2ccc(Cl)cc2)CC1c1c[nH]c2ccccc12` (stereo not given), the growth is 85.9% (inactive) in the experiment on NCI-H23 lung; 82.7% (inactive) with NCI-H226 lung; 96.3% (inactive) in the experiment with NCI-H322M lung; 75.1% (inactive) in the experiment with HOP-62 NSCLC; 96.8% (inactive) with NCI-H460 lung; 94.7% (inactive) with HOP-92 NSCLC. Moreover, the growth in the experiment with NCI-H522 lung is 80.8% (inactive); in the experiment with A549/ATCC NSCLC it was 95% (inactive); with 786-0 renal it was 104% (inactive); in the experiment on COLO 205 colon, 97.9% (inactive).
For the molecule `Cc1ccc(C2=NN(c3ccc(S(=O)(=O)NC(=O)NCc4ccccc4)cc3)C(c3ccc(N(C)C)cc3)C2)c(C)c1` (stereo not given), the growth is 49.4% (inactive) in the experiment with NCI-H23 lung; 77.7% (inactive) with NCI-H226 lung; 56.3% (inactive) in the experiment with NCI-H322M lung; 74.9% (inactive) with HOP-62 NSCLC; 31.3% (inactive) in the experiment on NCI-H460 lung; 82.3% (inactive) in the experiment on HOP-92 NSCLC. Further, the growth in the experiment with NCI-H522 lung is 49.7% (inactive); with A549/ATCC NSCLC, 22.1% (inactive); in the experiment with 786-0 renal, 68.5% (inactive); with COLO 205 colon, 62.1% (inactive).
Regarding `Cc1nc(Nc2cccnc2)sc1C(=O)/C=C/c1ccc(Cl)cc1`, the growth with NCI-H23 lung was 92.8% (inactive); with NCI-H226 lung, 62.5% (inactive); in the experiment with NCI-H322M lung, 32.1% (inactive); in the experiment on HOP-62 NSCLC, 15.6% (inactive); with NCI-H460 lung, 70.6% (inactive); with HOP-92 NSCLC it was 92% (inactive). Also, the growth in the experiment on NCI-H522 lung was 44.7% (inactive); in the experiment with A549/ATCC NSCLC it was 26.5% (inactive); in the experiment with 786-0 renal, 12.3% (inactive); in the experiment with COLO 205 colon, 43.8% (inactive).
For the molecule `O=Nc1c(-c2c(O)[nH]c3ccc([N+](=O)[O-])cc23)[nH]c2ccc(O)cc12`, the growth in the experiment with NCI-H23 lung was 3.19% (active); in the experiment on NCI-H226 lung, -4.7% (active); in the experiment on NCI-H322M lung, 7.21% (active); in the experiment on HOP-62 NSCLC it was -9.77% (active); in the experiment on NCI-H460 lung, -28.5% (active); in the experiment with HOP-92 NSCLC it was -3.1% (active). For the same molecule, the growth is -79.1% (active) in the experiment with NCI-H522 lung, 10.6% (inactive) with A549/ATCC NSCLC, 4.21% (active) in the experiment with 786-0 renal and 65.8% (inactive) in the experiment on COLO 205 colon.
On to `NS(=O)(=O)c1ccc(NCC(=O)Nc2ccc(-c3nc4ccccc4s3)cc2)cc1`, for which the growth was 74.7% (inactive) in the experiment on NCI-H23 lung; 83.7% (inactive) with NCI-H226 lung; 88% (inactive) with NCI-H322M lung; 118% (inactive) in the experiment on HOP-62 NSCLC; 92.5% (inactive) in the experiment on NCI-H460 lung; 73.5% (inactive) in the experiment with HOP-92 NSCLC. Moreover, the growth with NCI-H522 lung is -63.8% (active); in the experiment with A549/ATCC NSCLC it was 92.6% (inactive); with 786-0 renal it was 12.1% (inactive); in the experiment with COLO 205 colon, 98.5% (inactive).
For `COc1ccc(C2CC(c3cccs3)=NN2c2ccc(S(=O)(=O)NC(=O)Nc3ccc(C)cc3)cc2)cc1` (stereo not given), the growth was 98.5% (inactive) in the experiment with NCI-H23 lung; 110% (inactive) in the experiment on NCI-H226 lung; 104% (inactive) in the experiment on NCI-H322M lung; 76.9% (inactive) in the experiment on HOP-62 NSCLC; 103% (inactive) in the experiment on NCI-H460 lung; 84.9% (inactive) in the experiment with HOP-92 NSCLC. Moreover, the growth is 91.5% (inactive) in the experiment with NCI-H522 lung, 102% (inactive) with A549/ATCC NSCLC, 104% (inactive) in the experiment on 786-0 renal and -54.6% (active) in the experiment with COLO 205 colon.
